Records with an inconclusive call do not appear. Where a call stands in place of a potency, no number is given. Unmarked numbers belong to inactive results. The source made the active and inactive calls. Calls follow the shape of the full dose curve.
Test: cAMP Responsive Elements (CRE) small molecule agonists, cell-based qHTS assay (AID 1963590)
Details: CRE-bla HEK293T, beta-lactamase FRET ratio, 3 h; series mostly up to 92.4 µM
Source text: U.S. Tox21 Program National Center for Advancing Translational Sciences [NCATS] Division of Preclinical Innovation [DPI] U.S. Environmental Protection Agency [EPA] National Institutes of Environmental Health Sciences [NIEHS] National Toxicology Program [NTP] U.S. Food and Drug Administration [FDA] Tox21 Assay Overview: CREB (cyclic-AMP Responsive Element Binding Protein) is a cellular transcription factor. It binds to certain DNA sequences called cAMP Responsive Elements (CRE) and regulates the transcription of the genes. […] This cell line can be used to find agonists/antagonists of the cyclic AMP signaling pathway. The activation of the report gene under culture conditions can be detected by fluorescence intensity. This cell line has been used to screen the Tox21 10K compound library to identify agonists that induce oxidative stress.
Tox21 Assay Protocol Summary: CRE-bla Hek 293T cells were suspended in assay medium (DMEM containing 10% dialyzed FBS, 0.1 mM NEAA, 1 mM sodium pyruvate and 25 mM HEPES) and dispensed at 2,000 cells/5 uL /well into 1536-well black wall/clear bottom plates using a Multidrop Combi (ThermoFisher Scientific, Waltham, MA) dispenser. After the assay plates were incubated at 37 C/5% CO2 for 18 hrs, 23 nL of compounds dissolved in DMSO, positive controls or DMSO only was transferred to the assay plate by a pintool workstation (Kalypsys, San Diego, CA). After the plates were incubated at 37 C/5% CO2 for 3 hrs, 1 uL of LiveBLAzer B/G FRET substrate (Invitrogen, Carlsbad, CA) was added to each well using Bioraptr Flying Reagent Dispenser (FRD, Aurora Discovery, San Diego, CA). The plates were incubated at room temperature for 2 h.

SMILES | Potency | activation
Cn1[nH]nnc1=S | inactive | 
CNC(=O)CSP(=O)(OC)OC | inactive | 
CN=CNc1ccc(C)cc1C | inactive | 
O=C1CN=C(c2ccccc2)c2cc(Cl)ccc2N1CC1CC1 | inactive | 
CCC1(c2cccc(O)c2)CCCCN(C)C1 (stereo not given) | inactive | 
CC(C)(N)Cc1ccc(Cl)cc1 | inactive | 
CCCCS(=O)(=O)Cl | inactive | 
CCOP(=S)(OCC)SCSc1ccc(Cl)cc1 | inactive | 
O=C(C(Cl)(Cl)Cl)C(Cl)(Cl)Cl | inactive | 
[O]=[Cd] | inactive | 
C[N+]1(C)[C@@H]2CC[C@H]1CC(OC(=O)C(CO)c1ccccc1)C2 (stereo not given in full) | inactive | 
CCOP(=S)(OCC)SCSCC | inactive | 
O=C1CN=C(c2ccccc2)c2cc([N+](=O)[O-])ccc2N1 | inactive | 
CC1(C)CON(Cc2ccccc2Cl)C1=O | inactive | 
C#CC1(O)CCCCC1 | inactive | 
C=CCC1(C(C)CC)C(=O)NC(=O)NC1=O (stereo not given) | inactive | 
COc1cc(OC)c(OC)cc1C=O | inactive | 
C[C@]12CC[C@@H](O)C[C@@H]1CC[C@@H]1[C@@H]2CC[C@]2(C)C(=O)CC[C@@H]12 | inactive | 
CCS(=O)(=O)C(C)(C)S(=O)(=O)CC | inactive | 
CCC[N+](CCC)(CCC)CCC | inactive | 

SMILES | Potency | activation
CCOC(C(=O)OCCN(C)C)(c1ccccc1)c1ccccc1 | inactive | 
Cc1cccc(OP(=O)(Oc2cccc(C)c2)Oc2cccc(C)c2)c1 | inactive | 
CN(C)C1CCCCC1 | inactive | 
C=CC(=O)OCC(C)O (stereo not given) | inactive | 
C=C(Cl)Cl | inactive | 
CCOC1Oc2ccc(OS(C)(=O)=O)cc2C1(C)C (stereo not given) | inactive | 
N#CC(Br)(Br)C(N)=O | inactive | 
C=C(Cl)CSC(=S)N(CC)CC | inactive | 
CC(C)N(Cc1ccccc1)C(=O)C(C)(C)C | inactive | 
COC1CC(=C(c2cccs2)c2cccs2)C[N+](C)(C)C1 (stereo not given) | inactive | 
Nc1c(Br)cc(Br)c2c1C(=O)c1ccccc1C2=O |  | -1.39% [at 19 µM]
CCN(CC)C(C)C(=O)c1ccccc1 (stereo not given) | inactive | 
CC(=O)[O-].CC(=O)[O-].[Co+2] | inactive | 
c1cc[n+]2c(c1)-c1cccc[n+]1CC2 | inactive | 
CCC1(CCC(C)C)C(=O)NC(=O)NC1=O | inactive | 
ClC(Cl)=C(Cl)Cl | inactive | 
Oc1ccc(C2(c3ccc(O)cc3)CCCCC2)cc1 | inactive | 
C=CC(=O)N(C)C | inactive | 
CCc1ccc(C2CCNCC2)cc1 | inactive | 
Cl/C=C\Cl | inactive | 

From PubChem BioAssay (Tox21)
